Measurements: PubChem BioAssay (NCI)
This is part of a sample that, as a whole, favours compounds with a hit. Of some 79,000 tested, about 15% had one in any assay. Calls of active or inactive are those of the source. No stated cut-off is given here; in the data, active means growth inhibition above about 70%; inactive means the rest.

Legend:
[1] = NCI Yeast Anticancer Drug Screen. Data for the rad50 strain (AID 155);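 further: 0% = growth of vehicle-only cultures of the same strain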; conditions: S. cerevisiae rad50 strain growth inhibition; at 50.0 µM; active compounds read high
In short: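 Cells are treated with compound, grown, and their growth is then scored against vehicle-only cultures of the same repair-deficient yeast strain.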

[2] = NCI Yeast Anticancer Drug Screen. Data for the mec2-1 strain (AID 157); conditions: S. cerevisiae mec2-1 strain, at 50.0 µM, active compounds read high
In short: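 Cells of the genetically defined mec2-1 yeast strain are incubated with test compound. Inhibition of growth is calculated against vehicle-treated controls.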

[3] = NCI Yeast Anticancer Drug Screen. Data for the sgs1 mgt1 strain (AID 161);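 further: 0% = growth of cultures given vehicle only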; conditions: S. cerevisiae sgs1 mgt1 strain, at 50.0 µM, active compounds read high
In short: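 Test agents were incubated with a DNA-repair-mutant yeast strain. Growth was then read and compared against vehicle-treated controls.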

[4] = NCI Yeast Anticancer Drug Screen. Data for the cln2 rad14 strain (AID 165);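 further: 0% = growth equal to vehicle treated cultures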; conditions: S. cerevisiae cln2 rad14 strain, at 50.0 µM, active compounds read high
In short: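 The screen exposed genetically defined yeast (cln2 rad14) to test compounds and scored growth inhibition relative to vehicle-treated controls.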

[5] = NCI Yeast Anticancer Drug Screen. Data for the bub3 strain (AID 167); conditions: S. cerevisiae bub3 mutant strain, at 50.0 µM, active compounds read high
In short: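 Part of a panel of yeast mutants defective in DNA damage repair or cell cycle regulation. Each strain is grown with compound, and inhibition is calculated relative to solvent-treated cultures.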

[6] = NCI Yeast Anticancer Drug Screen. Data for the mlh1 rad18 strain (AID 175); conditions: S. cerevisiae mlh1 rad18 strain growth inhibition; at 50.0 µM; active compounds read high
In short: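 Compound-treated yeast growth, normalised to vehicle controls. Strain bears defined DNA repair mutations.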

Measured: growth inhibition

O=C1C=CC(=O)c2c1ccc1c3ccccc3n(CCCCCn3c4ccccc4c4ccc5c(c43)C(=O)C=CC5=O)c21
inactive: [1] -20.8% | [2] -9.85% | [3] -18.2% | [4] 0.8% | [5] -28.4% | [6] -19%

Nc1c(Cl)cc(C(=O)NC2CC2)cc1Cl
inactive: [1] -13.1% | [2] -27.8% | [3] -11.2% | [4] -4.8% | [5] -26.6% | [6] -24.9%

O=C1Oc2ccccc2CC1C(=O)c1ccc(Cl)cc1 (stereo unspecified)
inactive: [1] -7.75% | [2] -0.25% | [3] 8.95% | [4] -61.1% | [5] -21.4% | [6] 7.75%

NNC(=O)CCC(=O)Nc1ccc(Cl)cc1Cl
inactive: [1] -19.9% | [2] 0.65% | [3] -8.25% | [4] 26.9% | [5] 5.1% | [6] 30.9%

O=Cc1ccc(OCc2cccc([N+](=O)[O-])c2)cc1
inactive: [1] 6.6% | [2] 27.1% | [3] 26.4% | [4] -2.6% | [5] 31.4% | [6] 47%

CN1CCc2c1nc(-c1ccc([N+](=O)[O-])cc1)c1c2N(C)CC1
inactive: [1] 13.2% | [2] 0.7% | [3] 2.8% | [4] 6.85% | [5] 10.8% | [6] 9.95%

O=[N+]([O-])c1ccc(-c2cc[cH-]c2)cc1.[Fe+2].c1cc[cH-]c1
inactive: [1] -4.4% | [2] 14.2% | [3] 13.8% | [4] 3.4% | [5] 17.8% | [6] -0.75%

C=C1C(=O)O[C@H]2[C@@H](O)[C@H](C)CCC[C@]3(C)O[C@H]3CC[C@@]3(C)O[C@@H]3C[C@@H]12
active: [3] 70.5%
inactive: [1] 19.4% | [2] 37.2% | [4] 41.8% | [5] 61.1% | [6] 58.2%

CCOC(=O)CNc1nc(Cl)nc(NCC(=O)OCC)n1
inactive: [1] 3.05% | [2] -4.6% | [3] -0.05% | [4] -43.2% | [5] 28.9% | [6] 1.4%

O=c1cc(O)nc(CO)[nH]1
inactive: [1] -4.15% | [2] -5.75% | [3] -41.9% | [4] -14.7% | [5] 3.9% | [6] 2.6%

O=c1[nH]c2cc(Cl)ccc2nc1C1=C(O)c2ccccc2C1
inactive: [1] 32% | [2] 12.7% | [3] 23.6% | [4] 3.35% | [5] 6.7% | [6] 30.6%

O=C1OCC/C1=C\c1ccc(Br)cc1
inactive: [1] 7.2% | [2] -10.2% | [3] 3.3% | [4] -29.6% | [5] 7.5% | [6] -1.1%

COC1OC(C(C)O)C(O)C(O)C1O (stereo unspecified)
inactive: [1] 23.6% | [2] 19% | [3] 10.2% | [4] 14.9% | [5] 4.65% | [6] 1.5%

O=C1NC2OCC(O)C(O1)C2O (stereo unspecified)
inactive: [1] 3.85% | [2] 1% | [3] -13.3% | [4] 7.75% | [5] -2.25% | [6] 16.3%

Cc1ccc(S(=O)(=O)SC(SCC(=O)c2ccc(Br)cc2)C(=O)c2ccc(Br)cc2)cc1 (stereo unspecified)
inactive: [1] 26.6% | [2] -10.4% | [3] 33.5% | [4] 19.9% | [5] -0.15% | [6] 13.2%

Cc1ccc(S(=O)(=O)/C(C#N)=C\N2CCNC2=S)cc1
inactive: [1] -11.7% | [2] -24.3% | [3] -6.4% | [4] 13.5% | [5] 4.4% | [6] -2.25%

O=C(O)c1ccccc1C(=O)Nc1ccc2ccccc2c1
inactive: [1] 15.9% | [2] -4.6% | [3] 5% | [4] 2.6% | [5] 7.55% | [6] 18.9%

O=CNn1cn[nH]c1=S
inactive: [1] 1.9% | [2] -2.65% | [3] -17.6% | [4] 4.25% | [5] 8.75% | [6] 6.95%

Cc1cccc(C2=NC(=C3CCCCC3)C(=O)O2)c1
inactive: [1] 4.5% | [2] 6.6% | [3] 5.8% | [4] 12.2% | [5] 4% | [6] 20.9%

Cc1[nH]c(N)nc(=S)c1CCC(C)C
inactive: [1] -16.6% | [2] -9.7% | [3] -1.05% | [4] -100% | [5] -1.55% | [6] 17.2%

C[C@H]1C(=O)CCC2[C@]3(C)CC4OC(=O)C5(CC[C@@]6(C)CCC(C)(C)CC6C45C)C3CC[C@@]21C (stereo partly specified)
inactive: [1] -0.7% | [2] -7.25% | [3] -25.9% | [4] -3.65% | [5] -34.9% | [6] -15%

CCOC(=O)CCC(=O)c1ccc2cc(OC)ccc2c1
inactive: [1] 5.55% | [2] 25.2% | [3] 11.8% | [4] -36% | [5] 34.9% | [6] 27.1%

CC1(C2(C)CC2(Br)Br)CC1(Br)Br (stereo unspecified)
inactive: [1] 11.4% | [2] -0.65% | [3] 11.3% | [4] 15.8% | [5] -2.5% | [6] -0.65%

CCCC(CO)OC(=O)Nc1ccc(-c2ccccc2)cc1 (stereo unspecified)
inactive: [1] -7.75% | [2] -1.1% | [3] -2.15% | [4] -56% | [5] 27.4% | [6] 11.9%

CCOC(=O)C12CCCCC1=CC1(CC2)SCCS1 (stereo unspecified)
inactive: [1] -0.45% | [2] -9.95% | [3] -30.5% | [4] -1.35% | [5] 4.55% | [6] -15.6%

OC(c1ccccc1)c1ccc2c(c1)CCC2 (stereo unspecified)
inactive: [1] 3.55% | [2] -8.65% | [3] -6.1% | [4] -25.1% | [5] -18% | [6] 5.3%

CN(C)CCN(C)C(=N)N
inactive: [1] -10.3% | [2] -4.25% | [3] -6.45% | [4] -7.5% | [5] -6.55% | [6] -10.9%

Cn1c(=O)c(Br)cc2ccccc21
inactive: [1] 10.2% | [2] 13.9% | [3] 21.3% | [4] 8.45% | [5] 9.1% | [6] 33.5%

O=c1[nH]cnc2c(COCCO)c[nH]c12
inactive: [1] -18.6% | [2] 2.8% | [3] -19.5% | [4] -3.95% | [5] -34.3% | [6] -20.9%

OCC1CCCCCCCCCC1
inactive: [1] 36.3% | [2] -10.7% | [3] 29.8% | [4] 25.1% | [5] 20.1% | [6] 44.5%

O=C1c2ccccc2C2(O)Nc3c(ccc4ccccc34)C12O (stereo unspecified)
inactive: [1] 2% | [2] -3.3% | [3] 10.6% | [4] -3.8% | [5] -16.9% | [6] 15.4%

O=[N+]([O-])c1ccc(P(=O)(O)c2ccc([N+](=O)[O-])cc2)cc1
inactive: [1] 15% | [2] 17.6% | [3] 23.6% | [4] -25.9% | [5] -11% | [6] 34.7%

CC(=O)/C(=C\c1ccc([N+](=O)[O-])cc1)C(=O)CCN(C)C
inactive: [1] 5.25% | [2] 28.1% | [3] 34.9% | [4] -5.3% | [5] 13.4% | [6] -41.2%

[CH3][Sn]([CH3])([O]C(=O)c1ccc2c(c1)OCO2)[O]C(=O)c1ccc2c(c1)OCO2
inactive: [1] -0.15% | [2] -3.25% | [3] -11% | [4] -12.7% | [5] -9.7% | [6] -9.9%

COc1ccc(C23CCCC(=O)C2C2C(=O)CCCC23c2ccc(OC)cc2)cc1 (stereo unspecified)
inactive: [1] 47.4% | [2] -0.85% | [3] 4.4% | [4] 10.6% | [5] 5.25% | [6] 13.1%

CCOC(=O)NC(Nc1cccc(F)c1)(C(F)(F)F)C(F)(F)F
inactive: [1] 16.8% | [2] -9.05% | [3] -22.4% | [4] 20.9% | [5] -12.3% | [6] 4.9%

Cc1ccc([N+](=O)[O-])cc1NC(=O)Nc1cccc(Cl)c1Cl
inactive: [1] 3.55% | [2] 2.95% | [3] 9.8% | [4] 9% | [5] 18.1% | [6] 11.1%

CC(=O)CC(=O)c1cc(C(C)=O)c(O)c(C(C)=O)c1
inactive: [1] -11.8% | [2] 0.75% | [3] 11% | [4] -3.3% | [5] -11.1% | [6] 7.8%

C=C1C(=O)O[C@H]2C3OC3(C)CC/C=C(/C(=O)OC)[C@@H](OC(C)=O)[C@H](OC(=O)C3(C)OC3C)[C@H]12 (stereo partly specified)
inactive: [1] 12.6% | [2] 31.8% | [3] 13.5% | [4] 22.4% | [5] 5.55% | [6] 8.85%

O=C1c2cc3c(-c4ccccc4)oc(-c4ccccc4)c3cc2C(=O)c2c(O)ccc(O)c21
inactive: [1] 1.2% | [2] -7.15% | [3] -20.6% | [4] -4.7% | [5] -5.75% | [6] 5.5%

O=Cc1c(O)ccc2ccc3ccccc3c12
inactive: [1] 16.1% | [2] 7.25% | [3] 10.1% | [4] -32.7% | [5] -7.7% | [6] 16.4%
